The nature of assay [1]: ATG_GLI_CIS: Attagene CIS-FACTORIAL HepG2 Assay for human Zinc Finger Protein GLI1 (AID 2282945). As to conditions: HepG2, Attagene cis-factorial reporter mRNA, GLI element; actives raise or lower the signal. The procedure, abridged: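 HepG2 cells transiently transfected with cis-promoter multiplexed reporter units report endogenous transcription factor activity. After 24 h chemical exposure, reporter mRNA was quantified by RT-PCR, 6-FAM labelling, HpaI digestion and capillary electrophoresis, with bidirectional fitting against DMSO.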

Assay [2] addresses Bile acid receptor (Homo sapiens) (UniProt Q96RI1). The assay can be described thus: ATG_IR1_CIS: Attagene CIS-FACTORIAL HepG2 Assay for human Nuclear Receptor Subfamily 1 Group H Member 4 (NR1H4), IR1 submotif (AID 2282946). The settings on record: IR1 reporter transcription, actives raise or lower the signal. The method, boiled down:
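Transient MRTU transfection, HepG2; 24 h dosing; RNA → RT-PCR → 6-FAM primer extension → HpaI digest → capillary electrophoresis fluorescence. Gain/loss of signal fitted relative to DMSO.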

Assay [3] can be described thus: ATG_GRE_CIS: Attagene CIS-FACTORIAL HepG2 Assay for human Glucocorticoid Response Elements (GRE) (AID 2282947). The settings on record: HepG2 GRE cis-reporter, Attagene multiplex mRNA; actives raise or lower the signal. The method, boiled down: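 HepG2 cells transiently transfected with multiple cis-promoter reporter units measure endogenous TF activity; 24 h compound exposure. Reporter mRNA quantified by RT-PCR, FAM labelling, HpaI digestion and capillary electrophoresis; bidirectional fit vs DMSO baseline.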

Assay [4] is described as follows: ATG_ISRE_CIS: Attagene CIS-FACTORIAL HepG2 Assay for human Interferon Regulatory Factor 1 (IRF1) binding to an Interferon-Stimulated Response Element (ISRE) (AID 2282948). As to conditions: HepG2 ISRE cis-reporter (Attagene), mRNA transcription readout; actives raise or lower the signal. The method, boiled down:
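Transiently transfected HepG2 cells carrying cis-element reporter units, dosed 24 hours. Reporter mRNA quantified by RT-PCR, fluorescent primer extension, HpaI digestion and capillary electrophoresis. Bidirectional fitting relative to DMSO.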

Assay [5] can be described thus: ATG_M_06_CIS: Attagene CIS-FACTORIAL HepG2 Assay for M06 Transcription Factor (Internal Marker) (AID 2282950). The settings on record: HepG2 Attagene CIS-FACTORIAL M06 internal marker reporter; actives raise or lower the signal. The method, boiled down: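 Fluorescence-labelled RT-PCR products from cis-promoter reporter units, cut with HpaI and resolved by capillary electrophoresis, give the signal. Cells are human HepG2, dosed for 24 h. Serves as background control, fitted relative to DMSO.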

Assay [6] deals with Hypoxia-inducible factor 1-alpha (Homo sapiens) (UniProt Q16665). The assay can be described thus: ATG_HIF1a_CIS: Attagene CIS-FACTORIAL HepG2 Assay for human Hypoxia Inducible Factor 1 (HIF1A) (AID 2282951). The settings on record: HepG2 Attagene cis-factorial HIF1a reporter transcription; actives raise or lower the signal. The procedure, abridged:
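Transient MRTU transfection of human HepG2 liver cells, 24 h compound treatment, then total RNA isolation, oligo(dT) reverse transcription, PCR amplification, fluorescent labelling and capillary electrophoresis of reporter fragments. Gain or loss relative to DMSO.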

Assay [7] concerns the target Hepatocyte nuclear factor 6 (Homo sapiens) (UniProt Q9UBC0). The assay can be described thus: ATG_HNF6_CIS: Attagene CIS-FACTORIAL HepG2 Assay for human Hepatocyte Nuclear Factor 6 (HNF6) (AID 2282952). The settings on record: HepG2 Attagene cis-factorial HNF6 reporter transcription; actives raise or lower the signal. The method, boiled down: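 HepG2 cells transiently transfected with cis-element-driven multiplexed reporter units measuring endogenous transcription factor activity. After 24 h exposure, reporter mRNA quantified by RT-PCR, FAM-labelled fragments and capillary electrophoresis; bidirectional fitting versus DMSO.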

Assay [8] is described as follows: ATG_MRE_CIS: Attagene CIS-FACTORIAL HepG2 Assay for human Metal Responsive Element (MRE) (AID 2282954). As to conditions: HepG2 MRE cis-reporter transcription, Attagene multiplex; actives raise or lower the signal. The method, boiled down:
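HepG2 cells transiently transfected with multiple cis-element reporter units measure endogenous MTF1-driven transcription. After 24 h compound exposure, reporter mRNA is quantified by RT-PCR with 6-FAM labelling, HpaI digestion and capillary electrophoresis; bidirectional fits versus DMSO.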

The nature of assay [9]: ATG_PBREM_CIS: Attagene CIS-FACTORIAL HepG2 Assay for human Phenobarbital-responsive Enhancer Module (PBREM) (AID 2282955). The settings on record: HepG2 PBREM cis-reporter, Attagene multiplexed transcription; actives raise or lower the signal. The method, boiled down: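 Endogenous transcription factors in human liver HepG2 cells drive a PBREM cis-element reporter, whose transcript level after 24 h treatment is quantified by RT-PCR with capillary electrophoresis; activity fitted in both directions against DMSO.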

For assay [10], the target named is Paired box protein Pax-6 (Homo sapiens) (UniProt P26367). The assay can be described thus: ATG_Pax6_CIS: Attagene CIS-FACTORIAL HepG2 Assay for human Paired Box 6 (PAX6) (AID 2282956). As to conditions: HepG2 CIS-FACTORIAL PAX6 reporter transcription, RNA readout; actives raise or lower the signal. The method, boiled down: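 HepG2 cells transiently transfected with cis-promoter-driven multiplexed reporter units sensing endogenous transcription factor activity; 24 h chemical exposure. Reporter mRNA quantified by RT-PCR, 6-FAM labelling, HpaI digestion and capillary electrophoresis; bidirectional fit versus DMSO baseline.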
Chain of Paired box protein Pax-6 (Homo sapiens) (P26367 whole entry, looked up): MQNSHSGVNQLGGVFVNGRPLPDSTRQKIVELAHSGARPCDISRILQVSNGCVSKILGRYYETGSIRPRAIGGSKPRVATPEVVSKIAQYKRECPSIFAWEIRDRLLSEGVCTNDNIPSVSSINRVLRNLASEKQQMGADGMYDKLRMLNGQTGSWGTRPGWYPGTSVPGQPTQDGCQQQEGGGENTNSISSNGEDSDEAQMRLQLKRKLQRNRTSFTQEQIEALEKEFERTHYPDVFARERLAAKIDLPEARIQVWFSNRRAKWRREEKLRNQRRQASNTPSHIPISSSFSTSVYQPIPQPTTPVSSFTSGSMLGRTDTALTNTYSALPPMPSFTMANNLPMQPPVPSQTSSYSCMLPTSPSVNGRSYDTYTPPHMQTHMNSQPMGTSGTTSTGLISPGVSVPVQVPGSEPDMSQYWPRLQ

A short description of assay [11]: ATG_PXRE_CIS: Attagene CIS-FACTORIAL HepG2 Assay for human Pregnane X Receptor Element (PXRE) (AID 2282957). The settings on record: HepG2 Attagene CIS-FACTORIAL PXRE reporter, mRNA; actives raise or lower the signal. The procedure, abridged:
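HepG2 cells transiently transfected with cis-element-driven multiplexed reporter units; after 24 h chemical exposure, reporter mRNA measured by RT-PCR, 6-FAM labelling, HpaI digestion and capillary electrophoresis. Bidirectional fitting relative to DMSO.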

Assay [12] in a line: ATG_PPRE_CIS: Attagene CIS-FACTORIAL HepG2 Assay for human Peroxisome Proliferator-activated Response Element (PPRE) (AID 2282958). The settings on record: HepG2 PPRE cis-element reporter, Attagene transcription factor profiling; actives raise or lower the signal. The procedure, abridged: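 HepG2, transient MRTU transfection (cis promoter elements, endogenous TFs). 24 h dosing. RNA → oligo(dT) RT → PCR → 6-FAM primer extension → HpaI digest → CE. Bidirectional fit vs DMSO.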

Assay [13] can be described thus: ATG_Sox_CIS: Attagene CIS-FACTORIAL HepG2 Assay for human SRY-box transcription factor (SOX) (AID 2282960). The settings on record: HepG2 Attagene cis-factorial SOX reporter, mRNA; actives raise or lower the signal. The procedure, abridged: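 Endogenous factor activity in human liver HepG2 cells carrying transfected cis-regulated reporter units. RNA taken 24 h post-dose, reverse-transcribed, PCR-amplified and sized by capillary electrophoresis. Gain or loss of signal fitted relative to DMSO.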

Assay [14] addresses Transcription factor Sp1 (Homo sapiens) (UniProt P08047). The assay can be described thus: ATG_Sp1_CIS: Attagene CIS-FACTORIAL HepG2 Assay for human Specificity Protein 1 (Sp1) (AID 2282961). As to conditions: HepG2 Sp1 cis-reporter transcription, actives raise or lower the signal. The procedure, abridged: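 Transient MRTU-transfected HepG2, 24 h compound exposure. Total RNA → oligo(dT) RT → PCR of reporter → 6-FAM primer extension → HpaI digest → CE. Endpoint fitted both directions vs DMSO.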

Assay [15] in a line: ATG_SREBP_CIS: Attagene CIS-FACTORIAL HepG2 Assay for human Sterol Regulatory Element Binding (SREBP) (AID 2282962). The settings on record: HepG2 Attagene cis-factorial SREBP reporter, mRNA; actives raise or lower the signal. The method, boiled down: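 HepG2 cells transiently transfected with multiplexed cis-promoter reporter units sensing endogenous transcription factors; reporter mRNA measured 24 h after dosing by RT-PCR, 6-FAM labeling, HpaI digestion and capillary electrophoresis. Bidirectional fit versus DMSO.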

In assay [16] the target is Signal transducer and activator of transcription 3 (Homo sapiens) (UniProt P40763). The assay can be described thus: ATG_STAT3_CIS: Attagene CIS-FACTORIAL HepG2 Assay for human Signal Transducer and Activator of Transcription 3 (STAT3) (AID 2282963). The settings on record: HepG2, Attagene cis-factorial STAT3 reporter transcription; actives raise or lower the signal. The method, boiled down:
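HepG2 cells transiently transfected with cis-element-driven multiple reporter transcription units; after 24 h chemical exposure, reporter mRNA measured by RT-PCR, 6-FAM primer-extension labelling, HpaI digestion and capillary electrophoresis. Bidirectional fitting versus DMSO baseline.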

A short description of assay [17]: ATG_TA_CIS: Attagene CIS-FACTORIAL HepG2 Assay for human TA Basal Promoter (AID 2282964). As to conditions: HepG2 Attagene CIS-factorial TA basal promoter reporter; actives raise or lower the signal. The procedure, abridged:
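Multiplexed mRNA reporter assay, HepG2, 24 h. Reporter cDNA amplified, 6-FAM primer-extended, HpaI-cut, CE-sized; DMSO = negative control and baseline.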

Assay [18] in a line: ATG_M_32_CIS: Attagene CIS-FACTORIAL HepG2 Assay for M32 Transcription Factor (Internal Marker) (AID 2282949).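 Note: background control marker of the multiplexed CIS panel rather than a real target.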 The settings on record: HepG2 Attagene cis-factorial M32 reporter, mRNA; actives raise or lower the signal. The procedure, abridged:
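Internal background marker read-out: RT-PCR/capillary electrophoresis fluorescence of reporter transcripts from transiently transfected HepG2 cells after 24 h chemical exposure. Activity fitted bidirectionally relative to DMSO negative control.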

The target in assay [19] is Heat shock factor protein 1 (Homo sapiens) (UniProt Q00613). The assay can be described thus: ATG_HSE_CIS: Attagene CIS-FACTORIAL HepG2 Assay for human Heat Shock Transcription Factor 1 (HSE) (AID 2282953). As to conditions: HepG2 HSE cis-reporter, Attagene RNA transcription; actives raise or lower the signal. The method, boiled down: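 After a 24 h incubation with test chemical, transfected HepG2 cells were harvested for RNA; reporter transcripts were measured by RT-PCR and capillary electrophoresis. Values reflect gain or loss of signal relative to DMSO.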
Chain of Heat shock factor protein 1 (Homo sapiens) (Q00613 whole entry, looked up): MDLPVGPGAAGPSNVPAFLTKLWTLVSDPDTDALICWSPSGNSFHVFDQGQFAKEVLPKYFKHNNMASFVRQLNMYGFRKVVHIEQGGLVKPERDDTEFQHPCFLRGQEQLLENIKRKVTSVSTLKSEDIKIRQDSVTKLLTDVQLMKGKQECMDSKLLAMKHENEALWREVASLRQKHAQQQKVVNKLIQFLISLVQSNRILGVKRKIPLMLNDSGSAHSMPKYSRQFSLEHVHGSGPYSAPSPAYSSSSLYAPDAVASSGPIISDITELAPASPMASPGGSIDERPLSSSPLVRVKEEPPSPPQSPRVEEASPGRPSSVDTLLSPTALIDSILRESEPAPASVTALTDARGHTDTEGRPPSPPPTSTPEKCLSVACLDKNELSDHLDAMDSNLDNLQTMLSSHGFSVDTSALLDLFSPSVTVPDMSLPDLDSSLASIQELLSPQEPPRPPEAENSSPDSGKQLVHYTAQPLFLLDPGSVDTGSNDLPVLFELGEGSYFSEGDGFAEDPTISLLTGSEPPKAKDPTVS

The nature of assay [20]: ATG_RORE_CIS: Attagene CIS-FACTORIAL HepG2 Assay for human RAR-related Orphan Receptor Element (RORE) (AID 2282959). As to conditions: HepG2 Attagene cis-factorial RORE reporter, mRNA; actives raise or lower the signal. The procedure, abridged:
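Transient MRTU transfection of human HepG2 liver cells (FuGene 6); 24 h compound exposure; TriZol RNA, oligo(dT) RT, PCR, FAM labeling, HpaI cut, CE fragment analysis. DMSO = negative control/baseline.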

Activity calls are given as the source filed them. Rule for the calls: active = hit-call score of the fitted dose curve at least 0.9, where 1 is the maximum; inactive = score below 0.9.

Chain of Hypoxia-inducible factor 1-alpha (Homo sapiens) (Q16665 whole entry, looked up, the tested form may be a part): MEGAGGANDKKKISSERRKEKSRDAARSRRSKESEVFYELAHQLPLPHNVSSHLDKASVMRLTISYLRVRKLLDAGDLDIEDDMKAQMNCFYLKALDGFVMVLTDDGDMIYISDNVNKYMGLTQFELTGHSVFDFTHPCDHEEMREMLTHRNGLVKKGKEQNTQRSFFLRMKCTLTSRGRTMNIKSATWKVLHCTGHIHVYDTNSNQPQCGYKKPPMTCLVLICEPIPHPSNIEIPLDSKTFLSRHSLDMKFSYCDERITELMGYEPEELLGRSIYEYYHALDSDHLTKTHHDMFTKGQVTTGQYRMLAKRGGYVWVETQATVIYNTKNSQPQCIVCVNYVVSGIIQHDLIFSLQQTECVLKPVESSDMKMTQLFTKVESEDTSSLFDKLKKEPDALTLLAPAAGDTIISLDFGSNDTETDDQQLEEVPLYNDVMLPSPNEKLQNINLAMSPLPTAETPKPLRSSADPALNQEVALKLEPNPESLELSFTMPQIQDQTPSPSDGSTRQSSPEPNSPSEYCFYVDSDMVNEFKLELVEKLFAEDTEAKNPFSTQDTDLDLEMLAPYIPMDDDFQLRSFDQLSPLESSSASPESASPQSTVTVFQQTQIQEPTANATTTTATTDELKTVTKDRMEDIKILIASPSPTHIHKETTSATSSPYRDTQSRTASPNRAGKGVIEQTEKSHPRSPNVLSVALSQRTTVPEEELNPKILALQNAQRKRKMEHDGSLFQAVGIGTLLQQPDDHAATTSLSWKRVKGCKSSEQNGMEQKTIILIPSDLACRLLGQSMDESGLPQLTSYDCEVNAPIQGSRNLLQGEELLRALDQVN
Chain of Signal transducer and activator of transcription 3 (Homo sapiens) (P40763 whole entry, looked up): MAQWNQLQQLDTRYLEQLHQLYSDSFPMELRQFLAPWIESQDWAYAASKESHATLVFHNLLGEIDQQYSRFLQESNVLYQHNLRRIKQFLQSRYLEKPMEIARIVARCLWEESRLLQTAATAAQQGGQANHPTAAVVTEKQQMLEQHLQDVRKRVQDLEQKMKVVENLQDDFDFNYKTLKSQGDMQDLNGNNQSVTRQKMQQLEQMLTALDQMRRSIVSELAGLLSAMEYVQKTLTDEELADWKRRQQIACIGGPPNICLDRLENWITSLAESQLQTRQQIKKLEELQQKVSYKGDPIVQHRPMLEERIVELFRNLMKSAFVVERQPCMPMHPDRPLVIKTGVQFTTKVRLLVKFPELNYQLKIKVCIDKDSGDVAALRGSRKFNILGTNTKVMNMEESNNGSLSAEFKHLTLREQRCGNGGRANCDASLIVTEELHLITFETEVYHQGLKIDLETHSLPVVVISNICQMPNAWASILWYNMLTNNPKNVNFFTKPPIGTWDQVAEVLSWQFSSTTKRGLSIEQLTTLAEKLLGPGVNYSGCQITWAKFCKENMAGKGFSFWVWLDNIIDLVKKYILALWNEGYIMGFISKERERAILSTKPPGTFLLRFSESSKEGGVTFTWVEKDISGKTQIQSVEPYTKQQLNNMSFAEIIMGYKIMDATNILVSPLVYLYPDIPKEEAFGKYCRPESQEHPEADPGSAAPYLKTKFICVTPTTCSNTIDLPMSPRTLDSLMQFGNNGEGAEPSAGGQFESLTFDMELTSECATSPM
Chain of Transcription factor Sp1 (Homo sapiens) (P08047 whole entry, looked up): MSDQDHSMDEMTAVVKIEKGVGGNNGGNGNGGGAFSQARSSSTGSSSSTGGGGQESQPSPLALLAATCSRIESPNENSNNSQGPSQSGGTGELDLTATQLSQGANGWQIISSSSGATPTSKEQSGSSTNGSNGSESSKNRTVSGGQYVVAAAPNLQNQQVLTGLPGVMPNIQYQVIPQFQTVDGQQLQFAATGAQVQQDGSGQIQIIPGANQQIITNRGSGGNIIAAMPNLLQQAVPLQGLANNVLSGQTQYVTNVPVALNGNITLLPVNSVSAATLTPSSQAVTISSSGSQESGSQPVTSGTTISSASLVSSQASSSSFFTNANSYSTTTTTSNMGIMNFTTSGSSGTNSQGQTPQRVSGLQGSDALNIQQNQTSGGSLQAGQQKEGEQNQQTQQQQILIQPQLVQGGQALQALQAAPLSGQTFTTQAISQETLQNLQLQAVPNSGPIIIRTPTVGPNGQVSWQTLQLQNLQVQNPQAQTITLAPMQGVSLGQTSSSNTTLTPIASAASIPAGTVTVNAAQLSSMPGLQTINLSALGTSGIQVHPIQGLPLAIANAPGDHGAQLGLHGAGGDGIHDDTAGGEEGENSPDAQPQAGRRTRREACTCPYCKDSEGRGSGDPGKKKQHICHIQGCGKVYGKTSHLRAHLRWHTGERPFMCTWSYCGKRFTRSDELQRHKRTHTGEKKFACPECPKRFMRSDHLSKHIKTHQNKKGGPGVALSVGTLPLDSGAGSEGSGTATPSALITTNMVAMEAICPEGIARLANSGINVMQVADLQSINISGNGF
Chain of Bile acid receptor (Homo sapiens) (Q96RI1 whole entry, looked up): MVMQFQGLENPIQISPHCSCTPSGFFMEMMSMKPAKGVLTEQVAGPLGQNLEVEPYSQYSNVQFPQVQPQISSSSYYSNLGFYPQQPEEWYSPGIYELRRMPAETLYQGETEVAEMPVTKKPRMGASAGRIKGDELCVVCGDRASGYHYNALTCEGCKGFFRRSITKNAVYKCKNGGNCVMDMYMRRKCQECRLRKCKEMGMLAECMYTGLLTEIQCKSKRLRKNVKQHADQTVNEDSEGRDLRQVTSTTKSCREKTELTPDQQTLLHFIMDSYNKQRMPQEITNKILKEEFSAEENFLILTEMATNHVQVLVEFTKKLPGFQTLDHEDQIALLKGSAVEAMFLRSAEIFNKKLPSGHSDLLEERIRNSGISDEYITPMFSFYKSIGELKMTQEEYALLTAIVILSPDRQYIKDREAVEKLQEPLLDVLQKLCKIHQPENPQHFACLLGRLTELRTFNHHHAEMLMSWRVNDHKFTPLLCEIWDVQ
Chain of Hepatocyte nuclear factor 6 (Homo sapiens) (Q9UBC0 whole entry, looked up, the tested form may be a part): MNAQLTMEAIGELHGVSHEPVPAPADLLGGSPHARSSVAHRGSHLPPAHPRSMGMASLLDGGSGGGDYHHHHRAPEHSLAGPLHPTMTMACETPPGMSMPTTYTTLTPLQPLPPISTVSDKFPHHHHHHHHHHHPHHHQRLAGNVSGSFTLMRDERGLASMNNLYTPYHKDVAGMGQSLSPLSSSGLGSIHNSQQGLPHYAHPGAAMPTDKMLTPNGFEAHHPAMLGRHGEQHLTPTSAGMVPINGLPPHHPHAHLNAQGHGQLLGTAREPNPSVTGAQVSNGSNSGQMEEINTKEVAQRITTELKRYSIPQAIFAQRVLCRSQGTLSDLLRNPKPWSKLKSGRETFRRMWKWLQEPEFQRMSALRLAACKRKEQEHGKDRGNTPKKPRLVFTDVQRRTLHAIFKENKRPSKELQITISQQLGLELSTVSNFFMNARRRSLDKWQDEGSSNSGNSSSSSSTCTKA

The AC50 is the concentration giving half of the maximal activity seen. Consider `CCOC(=O)[C@H](O)[C@@H](O)C(=O)OCC`, for which the result in assay [1], in assay [2], in assay [3], in assay [4], in assay [5] and in assay [6] was inactive. Further, the result in [7], in [8], in assay [9], in [10], in assay [12] and in assay [13] was inactive. Besides, the outcome in assay [14], in [15], in assay [16] and in assay [17] was inactive. In addition, the AC50 in assay [11] is 52.4 µM (active).
For `C=C(C)C1CC=C(C)C(OC(C)=O)C1` (stereo not given), the outcome in assay [1], in assay [2], in assay [3], in assay [4], in assay [18] and in assay [5] was inactive. The compound was classed as inactive in assay [7], in [19], in assay [8], in assay [11], in assay [12] and in [20]. The result in assay [13], in assay [14], in assay [15], in [16] and in assay [17] was inactive.
Consider `CCCCNS(=O)(=O)c1ccccc1`, for which the compound was called inactive in assay [1], in assay [2], in [3], in [4], in assay [18] and in [6]. Further, the result in assay [7], in [19], in assay [10], in assay [20], in assay [13] and in [14] was inactive. Further, the compound was called inactive in assay [15], in assay [16] and in assay [17].
Consider `CCC1COC(=O)O1` (stereo not given), for which the outcome in [1], in [2], in [4], in assay [18], in [5] and in assay [6] was inactive. The compound was called inactive in assay [7], in assay [19], in assay [8], in [10], in assay [12] and in assay [20]. Also, the compound was called inactive in assay [13], in [14] and in assay [16]. Besides, the AC50 in assay [11] was 16.6 µM (active).

The record behind these values is PubChem BioAssay (EPA / NIEHS).
